Results: PubChem BioAssay (EPA / NIEHS)
Active and inactive are the calls of the source. Rule for the calls: active = hit-call score of the fitted dose curve at least 0.9, where 1 is the maximum; inactive = score below 0.9.

Tests used:
Conditions in all cases: mRNA level, 48 h; actives raise or lower the signal
[1] = read-out: Cytochrome P450 3A4 (Homo sapiens) (UniProt P08684); experiment: LTEA_HepaRG_CYP3A4: Life Technologies and Expression Analysis (LTEA) Assay for CYP3A4 using HepaRG (AID 2283487)
Summary of the method: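 CYP3A4 transcript measured by TaqMan qRT-PCR and normalized to three housekeeping genes after 48 h chemical exposure of human HepaRG cells. Top concentration 100 uM, half-log steps, 0.5% DMSO vehicle; gain or loss fitted against DMSO baseline.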

[2] = read-out: Pro-epidermal growth factor (Homo sapiens) (UniProt P01133); experiment: LTEA_HepaRG_EGF: Life Technologies and Expression Analysis (LTEA) Assay for Epidermal growth factor (EGF) using HepaRG (AID 2283489)
Summary of the method: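 qRT-PCR readout of EGF transcript after 48 h chemical exposure of HepaRG cells; eight concentrations from 100 uM down in half-log steps, duplicate wells, 0.5% DMSO vehicle. Bidirectional curve fitting against DMSO baseline.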

[3] = read-out: Early growth response protein 1 (EGR1) transcription factor, EGR1 (gene 1958); experiment: LTEA_HepaRG_EGR1: Life Technologies and Expression Analysis (LTEA) Assay for Early growth response protein 1 (EGR1) transcription factor using HepaRG (AID 2283490)
Summary of the method: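 HepaRG, 48 h exposure, 8-pt half-log series from 100 uM, 0.5% DMSO vehicle; EGR1 transcript by TaqMan qRT-PCR (Fluidigm array), housekeeping-normalized; bidirectional fit relative to DMSO baseline.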

[4] = read-out: Ezrin (EZR), EZR (gene 7430); experiment: LTEA_HepaRG_EZR: Life Technologies and Expression Analysis (LTEA) Assay for Ezrin (EZR) using HepaRG (AID 2283491)
Summary of the method: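 HepaRG, 48 h chemical exposure, 8-pt half-log series from 100 uM, 0.5% DMSO vehicle, duplicates. Read-out: EZR mRNA by TaqMan qRT-PCR (Fluidigm array), housekeeping-normalized; bidirectional curve fit vs DMSO baseline.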

[5] = read-out: Cytochrome P450 3A7 (Homo sapiens) (UniProt P24462); experiment: LTEA_HepaRG_CYP3A7: Life Technologies and Expression Analysis (LTEA) Assay for CYP3A7 using HepaRG (AID 2283492)
Summary of the method: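 CYP3A7 transcript levels were read by TaqMan qRT-PCR on Fluidigm arrays after 48 h chemical exposure of human HepaRG cells, with housekeeping-gene normalisation. Eight half-log concentrations up to 100 uM in 0.5% DMSO were tested in duplicate.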

[6] = read-out: CYP3A5 (gene 1577); experiment: LTEA_HepaRG_CYP3A5: Life Technologies and Expression Analysis (LTEA) Assay for CYP3A5 using HepaRG (AID 2283493)
Summary of the method: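 qRT-PCR read-out: CYP3A5 transcript in HepaRG lysates, housekeeping-normalized (ACTB/GAPDH/POLR2A), fitted bidirectionally against 0.5% DMSO baseline. Exposure 48 h, eight half-log concentrations up to 100 uM, duplicates.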

[7] = read-out: Fatty Acid-Binding Protein 1 (FABP1), FABP1 (gene 2168); experiment: LTEA_HepaRG_FABP1: Life Technologies and Expression Analysis (LTEA) Assay for Fatty Acid-Binding Protein 1 (FABP1) using HepaRG (AID 2283494)
Summary of the method: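 qRT-PCR readout of FABP1 transcript (normalized to three housekeeping genes) after 48 h chemical exposure of HepaRG cells; eight concentrations, half-log steps, max 100 uM, 0.5% DMSO vehicle; gain or loss fitted relative to DMSO baseline.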

[8] = read-out: Cytochrome P450 4A22 (Homo sapiens) (UniProt Q5TCH4); experiment: LTEA_HepaRG_CYP4A22: Life Technologies and Expression Analysis (LTEA) Assay for Cytochrome P450 4A22 (CYP4A22) using HepaRG (AID 2283495)
Summary of the method: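 HepaRG, 48 h post-plating -> serum-free induction medium; dosed 48 h, duplicate, 8 conc. (100 uM top, half-log), 0.5% DMSO. Readout: CYP4A22 mRNA by qRT-PCR, ACTB/GAPDH/POLR2A normalization; gain/loss fit relative to DMSO.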

[9] = read-out: Cytochrome P450 7A1 (Homo sapiens) (UniProt P22680); experiment: LTEA_HepaRG_CYP7A1: Life Technologies and Expression Analysis (LTEA) Assay for Cytochrome P450 7A1 (CYP7A1) using HepaRG (AID 2283496)
Summary of the method: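 Using 0.5% DMSO as vehicle and baseline, chemicals were tested in duplicate over an 8-point range from 100 uM on HepaRG cells for 48 h; qRT-PCR signals were normalised to ACTB, GAPDH and POLR2A.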

[10] = read-out: DNA damage-inducible transcript 3 (DDIT3), DDIT3 (gene 1649); experiment: LTEA_HepaRG_DDIT3: Life Technologies and Expression Analysis (LTEA) Assay for DNA damage-inducible transcript 3 (DDIT3) using HepaRG (AID 2283488)
Summary of the method: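 qRT-PCR readout (Fluidigm TaqMan), housekeeping-normalized to ACTB, GAPDH, POLR2A. HepaRG cells, 48 h exposure, 8-point half-log series from 100 uM in 0.5% DMSO, duplicates. Gain or loss of signal fitted against DMSO baseline.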

Sequence of Cytochrome P450 3A7 (Homo sapiens) (P24462 whole entry, looked up): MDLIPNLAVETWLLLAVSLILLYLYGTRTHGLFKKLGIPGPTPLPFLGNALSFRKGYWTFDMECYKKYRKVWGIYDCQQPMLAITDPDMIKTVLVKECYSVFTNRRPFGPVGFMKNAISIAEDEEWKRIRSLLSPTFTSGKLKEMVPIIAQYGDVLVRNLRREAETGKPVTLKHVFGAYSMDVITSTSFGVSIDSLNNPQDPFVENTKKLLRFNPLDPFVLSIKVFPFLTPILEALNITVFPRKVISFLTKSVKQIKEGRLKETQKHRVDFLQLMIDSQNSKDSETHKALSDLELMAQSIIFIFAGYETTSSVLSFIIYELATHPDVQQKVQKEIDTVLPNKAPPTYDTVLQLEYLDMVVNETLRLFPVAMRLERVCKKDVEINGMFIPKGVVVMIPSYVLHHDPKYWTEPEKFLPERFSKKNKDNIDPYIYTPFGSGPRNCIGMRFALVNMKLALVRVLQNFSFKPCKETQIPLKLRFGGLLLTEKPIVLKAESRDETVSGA
Sequence of Cytochrome P450 3A4 (Homo sapiens) (P08684 whole entry, looked up): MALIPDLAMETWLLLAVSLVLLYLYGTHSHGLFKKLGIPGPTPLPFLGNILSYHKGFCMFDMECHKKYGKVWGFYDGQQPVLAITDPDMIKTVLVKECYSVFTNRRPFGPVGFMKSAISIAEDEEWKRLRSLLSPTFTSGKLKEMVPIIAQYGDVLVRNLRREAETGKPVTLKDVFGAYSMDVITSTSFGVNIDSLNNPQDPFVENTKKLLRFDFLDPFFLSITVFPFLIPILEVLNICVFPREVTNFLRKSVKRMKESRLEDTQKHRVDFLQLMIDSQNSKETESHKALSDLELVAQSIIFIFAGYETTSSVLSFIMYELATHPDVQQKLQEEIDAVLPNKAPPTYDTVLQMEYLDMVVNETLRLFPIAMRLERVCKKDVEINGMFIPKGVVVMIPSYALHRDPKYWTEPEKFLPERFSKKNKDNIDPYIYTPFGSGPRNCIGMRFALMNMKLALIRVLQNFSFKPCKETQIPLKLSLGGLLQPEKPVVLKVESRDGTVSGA

CC(C)(O)C(=O)Nc1ccc([N+](=O)[O-])c(C(F)(F)F)c1
outcome [1]: inactive
AC50 [2]: 0.0411 µM (active)
AC50 [3]: 0.0388 µM (active)
outcome [4]: inactive
outcome [5]: inactive
outcome [6]: inactive
AC50 [7]: 25 µM (active)
outcome [8]: inactive
outcome [9]: inactive

ClC1=C(Cl)[C@]2(Cl)[C@@H]3[C@H]4C[C@H]([C@@H]5O[C@H]45)[C@@H]3[C@@]1(Cl)C2(Cl)Cl
AC50 [10]: 50 µM (active)
outcome [2]: inactive
outcome [3]: inactive
outcome [4]: inactive
AC50 [5]: 2.94 µM (active)
outcome [6]: inactive
AC50 [7]: 1.86 µM (active)
AC50 [8]: 32.5 µM (active)
AC50 [9]: 17.4 µM (active)

Oc1ccc(C(c2ccc(O)cc2)(C(F)(F)F)C(F)(F)F)cc1
AC50 [1]: 81.7 µM (active)
AC50 [10]: 79.3 µM (active)
AC50 [2]: 80.1 µM (active)
AC50 [3]: 81.5 µM (active)
outcome [5]: inactive
AC50 [6]: 80.2 µM (active)
AC50 [7]: 92.5 µM (active)
outcome [8]: inactive
AC50 [9]: 89.6 µM (active)

O=S(=O)(O)C(F)(F)C(F)(F)C(F)(F)C(F)(F)C(F)(F)C(F)(F)F
AC50 [1]: 34.9 µM (active)
outcome [10]: inactive
outcome [2]: inactive
outcome [3]: inactive
AC50 [5]: 20.9 µM (active)
outcome [6]: inactive
AC50 [7]: 9.02 µM (active)
AC50 [8]: 25.1 µM (active)
outcome [9]: inactive

CC#Cc1cc(C)nc(Nc2ccccc2)n1
AC50 [1]: 28.2 µM (active)
outcome [10]: inactive
outcome [2]: inactive
outcome [3]: inactive
AC50 [5]: 41.6 µM (active)
AC50 [6]: 15.6 µM (active)
AC50 [7]: 13.7 µM (active)
AC50 [8]: 1.05 µM (active)
AC50 [9]: 13.8 µM (active)

Nc1ccc(-c2ccc(N)cc2)cc1
outcome [1]: inactive
outcome [10]: inactive
outcome [2]: inactive
outcome [3]: inactive
outcome [6]: inactive
outcome [7]: inactive
AC50 [8]: 8.3 µM (active)
AC50 [9]: 1.44 µM (active)

Cc1cc(O)ccc1Cl
outcome [1]: inactive
outcome [10]: inactive
outcome [2]: inactive
outcome [3]: inactive
outcome [5]: inactive
outcome [6]: inactive
outcome [7]: inactive
outcome [8]: inactive
outcome [9]: inactive

N#Cc1ccc(N(CC(N)=O)CC(F)(F)F)cc1C(F)(F)F
outcome [1]: inactive
outcome [10]: inactive
outcome [2]: inactive
outcome [3]: inactive
outcome [5]: inactive
outcome [6]: inactive
AC50 [7]: 2.3 µM (active)
outcome [8]: inactive
AC50 [9]: 0.622 µM (active)

ClC1=C(Cl)[C@]2(Cl)[C@@H]3[C@@H]4C[C@@H]([C@H]5O[C@@H]45)[C@@H]3[C@@]1(Cl)C2(Cl)Cl
AC50 [10]: 62.8 µM (active)
outcome [2]: inactive
outcome [3]: inactive
outcome [5]: inactive
outcome [6]: inactive
AC50 [7]: 0.0265 µM (active)
AC50 [8]: 34.2 µM (active)
AC50 [9]: 0.0248 µM (active)

C[C@]12CCC(=O)C=C1CC[C@@H]1[C@@H]2CC[C@]2(C)C(=O)CC[C@@H]12
AC50 [1]: 30.8 µM (active)
outcome [10]: inactive
outcome [2]: inactive
outcome [3]: inactive
outcome [5]: inactive
AC50 [6]: 50 µM (active)
AC50 [7]: 12.5 µM (active)
AC50 [8]: 72.7 µM (active)
AC50 [9]: 4.69 µM (active)

Cc1cccc(C)c1N
outcome [1]: inactive
outcome [10]: inactive
outcome [2]: inactive
outcome [3]: inactive
outcome [5]: inactive
outcome [6]: inactive
outcome [7]: inactive
outcome [8]: inactive
outcome [9]: inactive

Cc1cccc([N+](=O)[O-])c1
outcome [1]: inactive
outcome [10]: inactive
outcome [3]: inactive
outcome [4]: inactive
outcome [5]: inactive
outcome [6]: inactive
outcome [7]: inactive

Oc1ccc(Cl)cc1Cl
outcome [1]: inactive
outcome [10]: inactive
outcome [2]: inactive
outcome [3]: inactive
outcome [5]: inactive
outcome [6]: inactive
outcome [7]: inactive
outcome [8]: inactive
outcome [9]: inactive

COS(=O)(=O)OC
outcome [1]: inactive
outcome [10]: inactive
outcome [2]: inactive
outcome [3]: inactive
outcome [5]: inactive
outcome [6]: inactive
outcome [7]: inactive
outcome [8]: inactive
outcome [9]: inactive

NS(=O)(=O)C(F)(F)C(F)(F)C(F)(F)C(F)(F)C(F)(F)C(F)(F)C(F)(F)C(F)(F)F
AC50 [1]: 10.7 µM (active)
AC50 [10]: 28.9 µM (active)
AC50 [2]: 8.93 µM (active)
AC50 [3]: 89 µM (active)
AC50 [5]: 7.34 µM (active)
AC50 [6]: 21 µM (active)
AC50 [7]: 9.04 µM (active)
AC50 [8]: 11.1 µM (active)
AC50 [9]: 8.86 µM (active)

CC(c1ccc(O)cc1)(c1ccc(O)cc1)c1ccc(O)cc1
AC50 [1]: 23.6 µM (active)
outcome [10]: inactive
outcome [2]: inactive
AC50 [3]: 81 µM (active)
AC50 [5]: 20.7 µM (active)
AC50 [6]: 37.1 µM (active)
AC50 [7]: 75.8 µM (active)
outcome [8]: inactive
AC50 [9]: 67 µM (active)

Cc1cc(-c2ccc(N)c(C)c2)ccc1N
outcome [1]: inactive
outcome [10]: inactive
outcome [2]: inactive
outcome [3]: inactive
outcome [5]: inactive
outcome [6]: inactive
AC50 [7]: 24.9 µM (active)
outcome [8]: inactive
AC50 [9]: 9.92 µM (active)

CCCCCCCCOC(=O)c1ccccc1C(=O)OCCCCCCCC
outcome [1]: inactive
outcome [10]: inactive
outcome [2]: inactive
outcome [3]: inactive
outcome [5]: inactive
outcome [6]: inactive
outcome [7]: inactive
outcome [8]: inactive
outcome [9]: inactive

C[C@]12CCC(=O)C=C1CC[C@@H]1[C@@H]2CC[C@@]2(C)[C@H]1CC[C@]2(C)O
outcome [1]: inactive
AC50 [10]: 80 µM (active)
outcome [2]: inactive
outcome [3]: inactive
outcome [5]: inactive
outcome [6]: inactive
outcome [7]: inactive
AC50 [8]: 69.8 µM (active)
AC50 [9]: 1.9 µM (active)

CCC(C)c1cc([N+](=O)[O-])cc([N+](=O)[O-])c1O (centres undefined)
AC50 [1]: 2.37 µM (active)
AC50 [10]: 5.95 µM (active)
AC50 [2]: 1.97 µM (active)
AC50 [3]: 17.1 µM (active)
AC50 [5]: 1.57 µM (active)
AC50 [6]: 15.5 µM (active)
AC50 [7]: 1.27 µM (active)
AC50 [8]: 2.35 µM (active)
AC50 [9]: 2.67 µM (active)

CN(C)c1nc(=O)n(C2CCCCC2)c(=O)n1C
AC50 [1]: 50 µM (active)
outcome [10]: inactive
outcome [2]: inactive
outcome [3]: inactive
AC50 [5]: 28.6 µM (active)
outcome [6]: inactive
outcome [7]: inactive
outcome [8]: inactive
outcome [9]: inactive

ClC(Cl)=C(c1ccc(Cl)cc1)c1ccc(Cl)cc1
AC50 [1]: 7.4 µM (active)
outcome [10]: inactive
outcome [2]: inactive
outcome [3]: inactive
AC50 [5]: 8.96 µM (active)
outcome [6]: inactive
AC50 [7]: 50 µM (active)
outcome [8]: inactive
outcome [9]: inactive

Nn1cnnc1
outcome [1]: inactive
outcome [10]: inactive
outcome [2]: inactive
outcome [3]: inactive
outcome [5]: inactive
outcome [6]: inactive
outcome [7]: inactive
outcome [8]: inactive
outcome [9]: inactive

c1ccc(-c2ccccc2)cc1
outcome [1]: inactive
outcome [10]: inactive
outcome [3]: inactive
outcome [5]: inactive
outcome [6]: inactive
outcome [7]: inactive
